Laboratory results published in PubChem BioAssay (Tox21).
“And” between values parts separate entries of the source, which are not always exact repeats. Identical values can stand only once. Records with an inconclusive call do not appear. A call without a number means that no potency is given here. Where a structure was tested more than once in an assay, its records may differ in their call. The source made the active and inactive calls. Unless noted, calls follow the shape of the dose curve; as a rule, active = well fitted curve in the direction sought with a large enough effect in the repeat runs; inconclusive = weak or mixed curves; inactive = no such curve, though single readings can be large; an effect the other way counts as inactive or inconclusive.

Columns and labels:
[1] = Caspase-3/7 induction in HepG2 cells by small molecules, qHTS cell viability counter screen (AID 1346981); also: series mostly up to about 92 µM; nearly all actives have a fitted effect of over 30% in size
Method in brief: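 Multiplexed with the caspase-3/7 assay: HepG2 cells, 16 hr compound treatment, CellTiter-Fluor viability detection by fluorescence.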

[2] = biological target: Nuclear receptor subfamily 1 group I member 2 (Homo sapiens) (UniProt O75469); experiment: Human pregnane X receptor (PXR) small molecule agonists, qHTS assay (AID 1346982); also: nearly all actives have a fitted effect of over 35% in size; also: potency is read from the fitted curve at half-maximal effect
Method in brief: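 We seeded PXR-Luc HepG2 cells in assay medium containing 5% charcoal-stripped FBS, added compounds 5 hr later, incubated 24 hr, and read luminescence with ONE-Glo reagent.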

[3] = biological target: Acetylcholinesterase (Homo sapiens) (UniProt P22303); experiment: Acetylcholinesterase (AChE) small molecule antagonists: colormetric cell-based qHTS assay (AID 1347395; calls by dose curve; also: nearly all actives have a fitted effect of over 30% in size)
Method in brief: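 In this cell-based qHTS, attached SH-SY5Y cells were treated with test chemicals for 30 min, after which acetylthiocholine hydrolysis was followed by DTNB colour development over 90 min at 37 C.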

[4] = biological target: Acetylcholinesterase (Homo sapiens) (UniProt P22303); experiment: Acetylcholinesterase (AChE) small molecule antagonists: enzyme-based qHTS assay (AID 1347397; calls by dose curve; also: nearly all actives have a fitted effect of over 55% in size); settings: Potency: AChE enzyme activity inhibition
Method in brief: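 rhAChE 50 mU/mL (dispensed) + cpd or DMSO, 30 min RT; add DTNB/acetylthiocholine cocktail, 10 min RT; colorimetric thiocholine readout. qHTS, 1536-well format.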

[5] = biological target: Acetylcholinesterase (Homo sapiens) (UniProt P22303); experiment: Acetylcholinesterase (AChE) small molecule antagonists: fluorescence cell-based qHTS assay (AID 1347398; calls by dose curve; also: nearly all actives have a fitted effect of over 50% in size); settings: Potency: AChE activity
Method in brief: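 Read-out is Thiolite Green fluorescence at Ex/Em = 490/520 nm, formed by reaction with thiocholine released when cellular AChE in SH-SY5Y cells hydrolyzes acetylthiocholine. Compounds were preincubated 30 min at 37 C before substrate.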

[6] = biological target: Acetylcholinesterase (Homo sapiens) (UniProt P22303); experiment: Acetylcholinesterase (AChE) small molecule antagonists: enzyme-based qHTS assay with human liver microsomes (AID 1347399; calls by dose curve; also: nearly all actives have a fitted effect of over 60% in size); settings: Potency: qHTS inhibition
Method in brief: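 Recombinant human AChE (50 mU/mL in the enzyme mix) and human liver microsomes (0.25 mg/mL final) were preincubated with compound and NADPH (0.25 mg/mL final) for 30 min at 37 C. Acetylthiocholine/DTNB was then added; thiocholine was read colorimetrically after 10 min at room temperature.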

[7] = biological target: Cytochrome P450 2D6 (Homo sapiens) (UniProt P10635); experiment: Cytochrome P450 Family 2 Subfamily D Member 6 (CYP2D6) small molecule antagonists: luciferase reporter qHTS assay (AID 1671196); also: nearly all actives have a fitted effect of over 50% in size; also: potency is read from the fitted curve at half-maximal effect
Method in brief: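 Luminescence (RLU), read 20 min after detection reagent, indicated CYP2D6 conversion of proluciferin to luciferin during a 1 h NADPH-dependent reaction at room temperature.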

[8] = biological target: Cytochrome P450 2C19 (Homo sapiens) (UniProt P33261); experiment: Cytochrome P450 Family 2 Subfamily C Member 19 (CYP2C19) small molecule antagonists: luciferase reporter qHTS assay (AID 1671197); also: nearly all actives have a fitted effect of over 65% in size; also: potency is read from the fitted curve at half-maximal effect
Method in brief: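 Enzyme-substrate mix with proluciferin substrate (P450-Glo CYP2C19 system) preincubated with compounds 10 min at room temperature; NADPH regeneration solution added, 37C for 1 h; detection reagent stops reaction, luminescence read after 20 min. Ketoconazole positive control.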

[9] = biological target: Cytochrome P450 2C9 (Homo sapiens) (UniProt P11712); experiment: Cytochrome P450 Family 2 Subfamily C Member 9 (CYP2C9) small molecule antagonists: luciferase reporter qHTS assay (AID 1671198); also: nearly all actives have a fitted effect of over 50% in size; also: potency is read from the fitted curve at half-maximal effect
Method in brief: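 Enzyme-substrate mix preincubated with compound 10 min at room temperature; reaction started with NADPH regeneration solution, 1 h 37C. Luminescent luciferin product read after 20 min detection reagent.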

[10] = biological target: Cytochrome P450 1A2 (Homo sapiens) (UniProt P05177); experiment: Cytochrome P450 Family 1 Subfamily A Member 2 (CYP1A2) small molecule antagonists: luciferase reporter qHTS assay (AID 1671199); also: nearly all actives have a fitted effect of over 50% in size; also: potency is read from the fitted curve at half-maximal effect
Method in brief: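 CYP1A2 turnover of a luminogenic substrate was quantified after 1 h with NADPH regeneration at room temperature. Furafylline served as positive control.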

[11] = biological target: Voltage-gated inwardly rectifying potassium channel KCNH2 (Homo sapiens) (UniProt Q12809); experiment: Human Ether-a-go-go-Related Gene (hERG) channel small molecule antagonists: fluorescence cell-based qHTS assay (AID 1671200)
Method in brief: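 Cell line hERG-U2OS; dye FluxOR II, 1 h RT dark; Tl+ stimulus; ex 480/em 540 nm, read each second for 2 min.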

[12] = biological target: Cytochrome P450 3A4 (Homo sapiens) (UniProt P08684); experiment: Cytochrome P450 Family 3 Subfamily A Member 4 (CYP3A4) small molecule antagonists: luciferase reporter qHTS assay (AID 1671201); also: nearly all actives have a fitted effect of over 50% in size; also: potency is read from the fitted curve at half-maximal effect
Method in brief: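 Room-temperature assay throughout: 10 min compound–enzyme/substrate preincubation, 1 h reaction after NADPH regeneration solution, 20 min detection. Luciferin formed from proluciferin substrate is quantified by luminescence.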

Cytochrome P450 3A4 (Homo sapiens), sequence (P08684 whole entry, looked up): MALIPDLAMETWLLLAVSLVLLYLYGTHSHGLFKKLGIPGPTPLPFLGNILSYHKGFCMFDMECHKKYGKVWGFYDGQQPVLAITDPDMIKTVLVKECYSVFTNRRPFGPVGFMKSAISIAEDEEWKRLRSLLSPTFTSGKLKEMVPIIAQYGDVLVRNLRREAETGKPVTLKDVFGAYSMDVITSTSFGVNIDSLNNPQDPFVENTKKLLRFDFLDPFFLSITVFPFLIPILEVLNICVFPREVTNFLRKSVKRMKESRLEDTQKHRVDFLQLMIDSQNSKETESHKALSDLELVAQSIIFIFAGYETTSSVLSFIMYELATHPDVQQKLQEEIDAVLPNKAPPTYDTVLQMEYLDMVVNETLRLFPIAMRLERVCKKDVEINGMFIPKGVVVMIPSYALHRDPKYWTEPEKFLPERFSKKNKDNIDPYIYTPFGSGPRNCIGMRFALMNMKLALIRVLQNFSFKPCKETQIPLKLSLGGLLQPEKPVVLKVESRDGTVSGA
Nuclear receptor subfamily 1 group I member 2 (Homo sapiens), sequence (O75469 whole entry, looked up): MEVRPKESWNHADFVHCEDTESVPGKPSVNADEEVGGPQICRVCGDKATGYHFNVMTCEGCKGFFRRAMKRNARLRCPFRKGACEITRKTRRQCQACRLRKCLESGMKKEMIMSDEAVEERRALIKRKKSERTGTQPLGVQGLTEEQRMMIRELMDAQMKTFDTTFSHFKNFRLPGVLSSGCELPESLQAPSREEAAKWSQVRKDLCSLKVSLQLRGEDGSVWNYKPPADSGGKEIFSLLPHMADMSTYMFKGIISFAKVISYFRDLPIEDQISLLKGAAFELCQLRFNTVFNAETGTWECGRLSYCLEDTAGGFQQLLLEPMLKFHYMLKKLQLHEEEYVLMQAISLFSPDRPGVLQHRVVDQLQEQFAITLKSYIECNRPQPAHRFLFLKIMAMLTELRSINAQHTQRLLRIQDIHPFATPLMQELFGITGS
Acetylcholinesterase (Homo sapiens), sequence (P22303 whole entry, looked up): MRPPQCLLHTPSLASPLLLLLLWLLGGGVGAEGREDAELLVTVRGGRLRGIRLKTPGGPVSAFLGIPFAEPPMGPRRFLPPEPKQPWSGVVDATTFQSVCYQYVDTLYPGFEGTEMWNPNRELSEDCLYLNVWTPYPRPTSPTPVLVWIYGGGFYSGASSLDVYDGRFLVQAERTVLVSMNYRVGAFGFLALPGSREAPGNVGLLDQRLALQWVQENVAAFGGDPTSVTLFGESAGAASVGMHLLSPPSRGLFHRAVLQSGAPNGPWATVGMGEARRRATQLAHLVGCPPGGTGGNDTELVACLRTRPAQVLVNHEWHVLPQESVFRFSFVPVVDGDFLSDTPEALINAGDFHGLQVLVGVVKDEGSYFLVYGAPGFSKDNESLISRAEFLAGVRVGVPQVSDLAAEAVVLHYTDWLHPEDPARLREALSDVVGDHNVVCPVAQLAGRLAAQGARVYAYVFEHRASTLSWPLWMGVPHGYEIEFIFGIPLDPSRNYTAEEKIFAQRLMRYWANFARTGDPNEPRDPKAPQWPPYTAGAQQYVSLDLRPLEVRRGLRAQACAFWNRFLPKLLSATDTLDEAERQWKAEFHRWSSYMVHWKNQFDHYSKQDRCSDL
Cytochrome P450 2C19 (Homo sapiens), sequence (P33261 whole entry, looked up): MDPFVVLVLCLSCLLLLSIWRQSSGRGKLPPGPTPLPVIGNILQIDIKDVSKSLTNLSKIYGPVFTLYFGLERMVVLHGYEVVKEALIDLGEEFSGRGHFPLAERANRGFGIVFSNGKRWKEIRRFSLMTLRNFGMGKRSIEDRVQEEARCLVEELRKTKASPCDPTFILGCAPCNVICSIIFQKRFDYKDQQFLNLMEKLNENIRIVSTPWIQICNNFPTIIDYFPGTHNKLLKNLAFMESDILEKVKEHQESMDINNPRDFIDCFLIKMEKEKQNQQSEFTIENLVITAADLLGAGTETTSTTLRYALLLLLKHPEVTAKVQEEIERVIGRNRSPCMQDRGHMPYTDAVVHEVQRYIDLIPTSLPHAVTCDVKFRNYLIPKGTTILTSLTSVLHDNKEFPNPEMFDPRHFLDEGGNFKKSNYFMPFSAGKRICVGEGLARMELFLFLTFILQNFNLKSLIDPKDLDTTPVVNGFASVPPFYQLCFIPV
Cytochrome P450 1A2 (Homo sapiens), sequence (P05177 whole entry, looked up): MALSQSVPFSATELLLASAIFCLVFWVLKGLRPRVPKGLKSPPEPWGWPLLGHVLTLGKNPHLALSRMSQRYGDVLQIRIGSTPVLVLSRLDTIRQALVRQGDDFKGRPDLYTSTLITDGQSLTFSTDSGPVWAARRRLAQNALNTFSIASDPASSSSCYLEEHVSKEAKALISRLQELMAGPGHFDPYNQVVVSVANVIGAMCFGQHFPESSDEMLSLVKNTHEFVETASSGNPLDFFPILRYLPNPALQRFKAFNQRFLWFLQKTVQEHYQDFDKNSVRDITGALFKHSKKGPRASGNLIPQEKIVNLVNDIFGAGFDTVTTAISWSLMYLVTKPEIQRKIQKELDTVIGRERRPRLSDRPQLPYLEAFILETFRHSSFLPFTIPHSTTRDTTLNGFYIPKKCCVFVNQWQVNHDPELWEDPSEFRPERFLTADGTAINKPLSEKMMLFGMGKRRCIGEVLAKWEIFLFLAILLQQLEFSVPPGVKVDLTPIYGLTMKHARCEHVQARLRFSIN
Cytochrome P450 2C9 (Homo sapiens), sequence (P11712 whole entry, looked up): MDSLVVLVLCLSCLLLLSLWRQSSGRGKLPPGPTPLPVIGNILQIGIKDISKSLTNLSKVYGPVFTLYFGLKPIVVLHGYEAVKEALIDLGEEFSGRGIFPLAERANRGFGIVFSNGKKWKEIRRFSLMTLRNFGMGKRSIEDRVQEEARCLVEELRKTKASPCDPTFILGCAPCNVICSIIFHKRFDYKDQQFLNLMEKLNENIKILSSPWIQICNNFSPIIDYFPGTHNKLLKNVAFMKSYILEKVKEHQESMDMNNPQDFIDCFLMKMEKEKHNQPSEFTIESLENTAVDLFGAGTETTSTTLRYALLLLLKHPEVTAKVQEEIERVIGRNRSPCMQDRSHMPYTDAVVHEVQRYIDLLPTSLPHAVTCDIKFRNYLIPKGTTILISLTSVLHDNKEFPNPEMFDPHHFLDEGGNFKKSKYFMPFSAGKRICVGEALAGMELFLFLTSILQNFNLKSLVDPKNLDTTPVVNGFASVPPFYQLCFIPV
Voltage-gated inwardly rectifying potassium channel KCNH2 (Homo sapiens), sequence (Q12809 whole entry, looked up): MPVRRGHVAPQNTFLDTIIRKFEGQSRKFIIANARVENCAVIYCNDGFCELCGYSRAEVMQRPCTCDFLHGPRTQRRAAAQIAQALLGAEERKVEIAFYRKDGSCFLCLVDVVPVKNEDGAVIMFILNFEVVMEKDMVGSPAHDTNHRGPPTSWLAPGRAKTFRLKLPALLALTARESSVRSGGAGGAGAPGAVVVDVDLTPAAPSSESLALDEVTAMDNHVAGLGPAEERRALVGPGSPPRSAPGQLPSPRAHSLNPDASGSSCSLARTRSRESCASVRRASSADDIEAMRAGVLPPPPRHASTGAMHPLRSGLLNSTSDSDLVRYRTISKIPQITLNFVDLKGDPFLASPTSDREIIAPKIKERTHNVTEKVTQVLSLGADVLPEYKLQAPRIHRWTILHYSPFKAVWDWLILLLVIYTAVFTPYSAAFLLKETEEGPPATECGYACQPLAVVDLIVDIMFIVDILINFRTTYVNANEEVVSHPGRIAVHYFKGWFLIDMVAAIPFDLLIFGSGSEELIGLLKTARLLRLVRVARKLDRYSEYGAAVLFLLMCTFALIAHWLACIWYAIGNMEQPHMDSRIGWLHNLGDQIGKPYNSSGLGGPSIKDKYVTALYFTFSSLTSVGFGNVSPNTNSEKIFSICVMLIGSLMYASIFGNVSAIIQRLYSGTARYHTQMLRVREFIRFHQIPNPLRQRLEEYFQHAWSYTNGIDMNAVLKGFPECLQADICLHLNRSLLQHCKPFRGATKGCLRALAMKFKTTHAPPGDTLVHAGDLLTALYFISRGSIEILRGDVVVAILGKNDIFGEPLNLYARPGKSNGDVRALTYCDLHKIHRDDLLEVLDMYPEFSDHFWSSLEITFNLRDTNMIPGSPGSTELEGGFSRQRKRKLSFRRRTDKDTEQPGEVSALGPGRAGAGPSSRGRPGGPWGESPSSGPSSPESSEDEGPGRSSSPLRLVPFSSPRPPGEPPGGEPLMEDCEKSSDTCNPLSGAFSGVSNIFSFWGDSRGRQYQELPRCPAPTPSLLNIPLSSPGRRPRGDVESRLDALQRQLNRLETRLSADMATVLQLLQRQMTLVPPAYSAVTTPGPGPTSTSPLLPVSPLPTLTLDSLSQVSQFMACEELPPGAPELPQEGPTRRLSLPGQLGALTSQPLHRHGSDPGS
Cytochrome P450 2D6 (Homo sapiens), sequence (P10635 whole entry, looked up): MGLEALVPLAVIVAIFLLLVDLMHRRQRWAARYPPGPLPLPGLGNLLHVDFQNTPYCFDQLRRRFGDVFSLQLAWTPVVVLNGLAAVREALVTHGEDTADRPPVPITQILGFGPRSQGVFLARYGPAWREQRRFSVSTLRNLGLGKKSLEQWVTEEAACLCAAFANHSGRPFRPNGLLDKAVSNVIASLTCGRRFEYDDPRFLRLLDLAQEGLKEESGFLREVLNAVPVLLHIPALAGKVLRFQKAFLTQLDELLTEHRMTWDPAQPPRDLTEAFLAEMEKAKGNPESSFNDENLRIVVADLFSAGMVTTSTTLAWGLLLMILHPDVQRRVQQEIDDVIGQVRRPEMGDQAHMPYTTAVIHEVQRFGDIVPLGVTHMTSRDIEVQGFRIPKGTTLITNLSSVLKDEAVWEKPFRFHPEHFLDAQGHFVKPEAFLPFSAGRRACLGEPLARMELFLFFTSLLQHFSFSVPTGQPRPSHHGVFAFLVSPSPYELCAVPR

In the case of `CCCCCCCCCCCC#N`, the Potency [1] was “inactive”, the Potency [2] was “inactive” and the Potency [3] was “inactive”. The Potency [4] was “inactive”, the Potency [5] was “inactive” and the Potency [6] was “inactive”. The Potency [7] was “inactive”, the Potency [8] was 18 µM (active) and inactive and the Potency [9] was “inactive”. The Potency [10] was “inactive”, the Potency [11] was “inactive” and the Potency [12] was “inactive”.
With `COc1ccc2c3c1O[C@H]1[C@@H](O)C=C[C@H]4[C@@H](C2)N(C)CC[C@@]341` the Potency [1] was “inactive”, the Potency [2] was “inactive” and the Potency [3] was “inactive”. The Potency [4] was “inactive”, the Potency [5] was “inactive” and the Potency [6] was “inactive”. For the same molecule, the Potency [8] was “inactive”, the Potency [10] was “inactive” and the Potency [12] was “inactive”.
In the case of `Cc1[nH]c(=O)n(C(C)(C)C)c(=O)c1Cl`, the Potency [1] was “inactive”, the Potency [2] was “inactive” and the Potency [4] was “inactive”. For the same molecule, the Potency [6] was “inactive”, the Potency [7] was “inactive” and the Potency [8] was 71.7 µM (active) and 31.7 µM (active). The Potency [9] was “inactive”, the Potency [11] was “inactive” and the Potency [12] was “inactive”.
With `O=c1[nH]c(=O)[nH]c(=O)[nH]1` the Potency [1] was “inactive”, the Potency [2] was “inactive” and the Potency [4] was “inactive”. For the same molecule, the Potency [5] was “inactive”, the Potency [6] was “inactive” and the Potency [7] was 63.2 µM (active) and inactive. For the same molecule, the Potency [8] was “inactive”, the Potency [10] was “inactive” and the Potency [12] was “inactive”.
With `Oc1ccccc1Cl` the Potency [1] was “inactive”, the Potency [2] was “inactive” and the Potency [4] was “inactive”. The Potency [6] was “inactive”, the Potency [7] was “inactive” and the Potency [8] was “inactive”. For the same molecule, the Potency [11] was “inactive” and the Potency [12] was “inactive”.
With `CC(C)(C)C(O)(CCc1ccc(Cl)cc1)Cn1cncn1` (centres undefined) the Potency [1] was “inactive”, the Potency [2] was 27.6 µM (active) and 9.69 µM (active) and the Potency [4] was “inactive”. For the same molecule, the Potency [5] was “inactive”, the Potency [6] was “inactive” and the Potency [7] was 28.6 µM (active) and 35.6 µM (active). For the same molecule, the Potency [8] was 640 nM (active) and 448 nM (active), the Potency [10] was 32.1 µM (active) and 28.3 µM (active) and the Potency [11] was “inactive”. The Potency [12] was 114 nM (active) and 200 nM (active).
For `Cc1cccc([N+](=O)[O-])c1`, the Potency [1] was “inactive”, the Potency [2] was “inactive” and the Potency [3] was “inactive”. For the same molecule, the Potency [4] was “inactive”, the Potency [5] was “inactive” and the Potency [6] was “inactive”. The Potency [7] was “inactive”, the Potency [8] was “inactive” and the Potency [10] was “inactive”. The Potency [12] was “inactive”.
For `CC(=O)C=C(C)C`, the Potency [1] was “inactive”, the Potency [2] was “inactive” and the Potency [4] was “inactive”. For the same molecule, the Potency [5] was “inactive”, the Potency [6] was “inactive” and the Potency [7] was “inactive”. For the same molecule, the Potency [8] was “inactive”, the Potency [10] was “inactive” and the Potency [12] was “inactive”.
For `CN(N=O)c1ccccc1`, the Potency [1] was “inactive”, the Potency [2] was “inactive” and the Potency [3] was “inactive”. For the same molecule, the Potency [4] was “inactive”, the Potency [5] was “inactive” and the Potency [6] was “inactive”. For the same molecule, the Potency [7] was “inactive”, the Potency [8] was “inactive” and the Potency [9] was “inactive”. For the same molecule, the Potency [10] was “inactive”, the Potency [11] was “inactive” and the Potency [12] was “inactive”.
With `Cc1cc(-c2cc(C)c(N)c(C)c2)cc(C)c1N` the Potency [1] was “inactive”, the Potency [2] was 54.6 µM (active) and 26.8 µM (active) and the Potency [3] was “inactive”. For the same molecule, the Potency [4] was “inactive”, the Potency [5] was “inactive” and the Potency [6] was “inactive”. For the same molecule, the Potency [7] was 22.5 µM (active) and 15.6 µM (active), the Potency [8] was 10.1 µM (active) and 8.78 µM (active) and the Potency [9] was 40 µM (active) and 22 µM (active). The Potency [10] was 712 nM (active) and 311 nM (active) and the Potency [12] was 34.9 µM (active).
In the case of `O=c1[nH]c2ccccc2c(=O)o1`, the Potency [1] was “inactive”, the Potency [2] was “inactive” and the Potency [3] was “inactive”. For the same molecule, the Potency [4] was “inactive”, the Potency [6] was “inactive” and the Potency [7] was “inactive”. The Potency [8] was “inactive”, the Potency [10] was “inactive and 35.6 µM (active)” and the Potency [11] was “inactive”. The Potency [12] was “inactive”.
